The target of this test is T1, Pan (Drosophila melanogaster, UniProt P91943 258-356).
T1 sequence: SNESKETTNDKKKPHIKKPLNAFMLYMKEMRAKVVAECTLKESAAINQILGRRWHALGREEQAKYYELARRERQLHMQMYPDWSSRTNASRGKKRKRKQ
In words: FP; 33 mM phosphate pH 7.0, 90 mM NaCl, 0.01% Tween 20, 0.1 mM DTT, 0.5% agarose; room temperature. The conditions noted are these: tags: N-GST (pGEX-6P-1, kept); dsDNA, one strand shown.
In the case of AGTCTTTGATAGA, the binding signal is 1.78 Kd / Kd of best base at the position.

In the case of AGTCTTCGATAAA, the binding signal was 7.5 Kd / Kd of best base at the position. With AGTCTCTGATAAA, the binding signal was 9.73 Kd / Kd of best base at the position. On to AGTCTTTGATCAA, for which the binding signal is 2.02 Kd / Kd of best base at the position.

Regarding AGTCTTTGAAAAA, the binding signal is 2.52 Kd / Kd of best base at the position. Still for that read-out and setting: then TGTCTTTGATAAA, with 1.34 Kd / Kd of best base at the position; and AGGCTTTGATAAA, with 4.74 Kd / Kd of best base at the position; and AGTCGTTGATAAA, with 9.13 Kd / Kd of best base at the position. Consider AGTCTTTGATAAA, for which the dissociation constant (Kd) was about 73 nM. Regarding AGTCTTTGCTAAA, the binding signal was 2.06 Kd / Kd of best base at the position. In the case of AGTCTTTGATAAG, the binding signal is 3.01 Kd / Kd of best base at the position. On to ACTCTTTGATAAA, for which the binding signal is 1.97 Kd / Kd of best base at the position. On to AGTATTTGATAAA, for which the binding signal is 5.89 Kd / Kd of best base at the position.

On to AGTCTATGATAAA, for which the binding signal was 8.1 Kd / Kd of best base at the position. Same read-out and setting: then AGTCTTTGATGAA, with 1.49 Kd / Kd of best base at the position; and AGTCTTTCATAAA, with 8.7 Kd / Kd of best base at the position.

As for AGTCTTGGATAAA, the binding signal is 5.87 Kd / Kd of best base at the position.

ATTCTTTGATAAA: the binding signal was 1.9 Kd / Kd of best base at the position.

Regarding AGTCTTAGATAAA, the binding signal is 10.4 Kd / Kd of best base at the position.

Turning to AGCCTTTGATAAA, the binding signal was 2.89 Kd / Kd of best base at the position. Take AGTCTTTGACAAA: the binding signal is 4.34 Kd / Kd of best base at the position. The same measure, in the same setting: then AGTCTTTGATATA, with 1.14 Kd / Kd of best base at the position. Same read-out and setting: then AGTCTTTGATAAT, with 1.35 Kd / Kd of best base at the position. In the case of AGTTTTTGATAAA, the binding signal was 5.89 Kd / Kd of best base at the position.

For AATCTTTGATAAA, the binding signal is 6.88 Kd / Kd of best base at the position. AGTCTTTGATTAA: the binding signal was 1.63 Kd / Kd of best base at the position. On the same count and under the same terms, then AGTCTTTGATACA, with 2.07 Kd / Kd of best base at the position; and AGACTTTGATAAA, with 1.18 Kd / Kd of best base at the position. With AGTCTTTGTTAAA, the binding signal is 4.66 Kd / Kd of best base at the position. On the same count and under the same terms, then AGTCTTTGATAAC, with 4.04 Kd / Kd of best base at the position.

Take CGTCTTTGATAAA: the binding signal is 2.92 Kd / Kd of best base at the position. Same read-out and setting: then AGTCCTTGATAAA, with 5.41 Kd / Kd of best base at the position. AGTCATTGATAAA: the binding signal is 7.68 Kd / Kd of best base at the position. Turning to AGTCTTTTATAAA, the binding signal is 3.15 Kd / Kd of best base at the position.

With AGTCTTTAATAAA, the binding signal was 4.58 Kd / Kd of best base at the position. Turning to AGTCTTTGAGAAA, the binding signal is 1.72 Kd / Kd of best base at the position. Consider GGTCTTTGATAAA, for which the binding signal is 1.08 Kd / Kd of best base at the position.

The values above are taken from PMC5913336, “True equilibrium measurement of transcription factor-DNA binding affinities using automated polarization microscopy”.
